A number with no mark means an inactive call.
Legend:
NHEM-hTERT = experiment: cell viability relative to DMSO control (fraction of DMSO control); higher = less cytotoxic, active = 0.5 or less; settings: 1 µM; 120 h
Outline: (§1)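 Cells in 40 µl per well went into 384-well plates pre-spotted acoustically with a TargetMol library of 315 approved anti-cancer drugs, each at 1 µM in duplicate, for 120 h. Seeding was 2500/well for NHEM-hTERT immortalized melanocytes and 1500/well for patient-derived Mel-DCC-11 and its resistant subline Mel-DCC-11-R, which was run alone and with 8 µM of its selecting drug. Luminescence was read with ATPlite 1step. Viability was normalised to vehicle-treated controls and averaged over duplicates.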

Mel-DCC-11-R = experiment: cell viability relative to DMSO control (fraction of DMSO control); higher = less cytotoxic, active = 0.8 or less; settings: 1 µM, 120 h
Outline: as §1

Compound	cell viability (NHEM-hTERT)	cell viability (Mel-DCC-11-R; vemurafenib co-treatment 0 µM)	cell viability (Mel-DCC-11-R; vemurafenib co-treatment 8 µM)
COc1cc([C@@H]2c3cc4c(cc3[C@@H](O[C@@H]3O[C@@H]5CO[C@@H](C)O[C@H]5[C@H](O)[C@H]3O)C3COC(=O)C32)OCO4)cc(OC)c1O (some centres not stated) [Etoposide]	0.798	1.26	0.859
CO[C@H]1C(=O)[C@]2(C)[C@@H](OC)C[C@H]3OC[C@@]3(OC(C)=O)[C@H]2[C@H](OC(=O)c2ccccc2)[C@]2(O)C[C@H](OC(=O)[C@H](O)[C@@H](NC(=O)OC(C)(C)C)c3ccccc3)C(C)=C1C2(C)C [Cabazitaxel]	0.692	1.04	0.565 (active)
CN(C)N=Nc1[nH]cnc1C(N)=O [Dacarbazine]	0.982	1.04	1.17
COC(=O)N[C@@H](C)CNc1nccc(-c2cn(C(C)C)nc2-c2cc(Cl)cc(NS(C)(=O)=O)c2F)n1 [Encorafenib]	0.972	0.802	0.74 (active)
O=C(NC(Cc1cc(=O)[nH]c2ccccc12)C(=O)O)c1ccc(Cl)cc1 (configuration not stated) [Rebamipide]	1	0.995	1.24
Nc1nc(Cl)nc2c1ncn2[C@@H]1O[C@H](CO)[C@@H](O)[C@@H]1F [Clofarabine]	0.53	0.91	0.67 (active)
CCN(c1cc(-c2ccc(CN3CCOCC3)cc2)cc(C(=O)NCc2c(C)cc(C)[nH]c2=O)c1C)C1CCOCC1	0.964	0.831	0.967
Nc1ccccc1NC(=O)c1ccc(CNc2nccc(-c3cccnc3)n2)cc1 [Mocetinostat]	0.55	0.558 (active)	0.545 (active)
COc1cc2nccc(Oc3ccc(NC(=O)C4(C(=O)Nc5ccc(F)cc5)CC4)cc3)c2cc1OC.O=C(O)C[C@H](O)C(=O)O	0.932	1.05	0.365 (active)
c1cn2cc(-c3ccc4cn[nH]c4c3)nc(Nc3ccc(N4CCOCC4)cc3)c2n1 [Entospletinib]	0.558	0.904	0.877
CN(C)CCOc1ccc(/C(=C(/CCCl)c2ccccc2)c2ccccc2)cc1 [Toremifene]	0.904	0.887	1.26
CC(=O)c1c(C)c2cnc(Nc3ccc(N4CCNCC4)cn3)nc2n(C2CCCC2)c1=O.Cl [Palbociclib hydrochloride]	1.05	1.46	1.08
COc1c(OCCCN2CCOCC2)ccc2c1N=C(NC(=O)c1cnc(N)nc1)N1CCN=C21 [Copanlisib]	0.829	0.671 (active)	0.254 (active)
CC(O)(P(=O)(O)O)P(=O)(O)O [Etidronate]	1.15	1.12	0.981

Reference: the supplement of paper PMC12808144
